Laboratory results published in article PMC4336329 (PLoS ONE, 2015).
The whole screen tested about 310,000 compounds, of which about 2,200 (0.71%) showed an effect of 50% or more. The effect is printed as a negative number. This excerpt belongs to a sample that is enriched for strong results.

Biological target: human ether-à-go-go-related gene (hERG) potassium channel (human, UniProt Q12809)
Test: primary screen, population patch clamp on CHO cells stably expressing hERG; higher = less effect of the substance
Protocol: Briefly, Chinese hamster ovary (CHO) cells stably expressing the hERG channel were dislodged from tissue culture flasks and dispensed into PPC plates. […] During the recording, background leak currents were estimated by a 100 ms step to -80 mV from an initial holding potential of -70 mV and subtracted from the subsequent current measurement. The campaign was conducted in two phases using slight differences in recording protocol. In the first phase, the initial voltage pulse used a 100 ms step to -30 mV from a holding potential of -70 mV, a 2 s conditioning step to +25 mV, and a 2 s test step to -30 mV. During the second phase of the screen, the potential during the conditioning step was raised to +45 mV. In both phases of the campaign, a secondary voltage pulse was applied using the same parameters as the second phase initial pulse. The initial and secondary pulses were applied in the absence of compound, and upon application of 1 μM and 10 μM test concentrations. Small molecule effects on hERG current density were quantified by […].

Sequence of human ether-à-go-go-related gene (hERG) potassium channel (Q12809 whole entry, looked up): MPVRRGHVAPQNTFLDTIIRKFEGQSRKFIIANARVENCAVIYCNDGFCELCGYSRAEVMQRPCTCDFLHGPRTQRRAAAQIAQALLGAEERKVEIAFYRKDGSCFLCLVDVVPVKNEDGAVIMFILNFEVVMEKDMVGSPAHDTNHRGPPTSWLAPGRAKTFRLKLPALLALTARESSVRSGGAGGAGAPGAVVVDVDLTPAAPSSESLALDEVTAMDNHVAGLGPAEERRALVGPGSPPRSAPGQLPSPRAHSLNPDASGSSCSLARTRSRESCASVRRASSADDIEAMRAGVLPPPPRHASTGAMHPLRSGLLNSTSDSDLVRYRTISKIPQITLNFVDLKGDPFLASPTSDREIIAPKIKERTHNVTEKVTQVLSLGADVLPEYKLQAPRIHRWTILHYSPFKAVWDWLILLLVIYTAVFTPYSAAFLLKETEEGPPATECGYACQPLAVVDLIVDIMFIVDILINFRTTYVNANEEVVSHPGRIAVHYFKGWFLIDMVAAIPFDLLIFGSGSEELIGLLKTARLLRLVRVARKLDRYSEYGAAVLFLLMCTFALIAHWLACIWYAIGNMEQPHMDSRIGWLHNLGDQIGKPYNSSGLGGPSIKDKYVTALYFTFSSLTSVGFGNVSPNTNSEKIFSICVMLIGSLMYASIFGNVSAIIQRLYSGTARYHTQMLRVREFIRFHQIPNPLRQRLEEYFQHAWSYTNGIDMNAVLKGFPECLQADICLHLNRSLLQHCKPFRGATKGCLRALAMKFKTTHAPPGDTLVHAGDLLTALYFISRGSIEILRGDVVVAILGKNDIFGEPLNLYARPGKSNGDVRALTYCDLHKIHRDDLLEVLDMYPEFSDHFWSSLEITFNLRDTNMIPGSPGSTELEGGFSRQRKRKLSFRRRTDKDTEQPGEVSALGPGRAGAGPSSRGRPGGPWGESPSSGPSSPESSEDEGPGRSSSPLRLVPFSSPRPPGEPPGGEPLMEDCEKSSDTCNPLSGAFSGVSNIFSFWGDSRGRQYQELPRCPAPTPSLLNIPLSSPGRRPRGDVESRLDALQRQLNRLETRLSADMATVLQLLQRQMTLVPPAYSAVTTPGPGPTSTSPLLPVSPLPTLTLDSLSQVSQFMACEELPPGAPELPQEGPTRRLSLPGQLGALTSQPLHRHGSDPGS

First: CCOc1cc(/C=C2\C(=O)ON=C2c2ccccc2)cc(Br)c1O
Second: COC(=O)c1ccc(CNC(=O)COc2ccccc2Br)o1
The “hERG current change (%, negative = inhibition) at 1uM” value of the first is lower: 10.4% for the first, 12.4% for the second.

Going from `O=C(CCCc1ccccc1)NCc1ccc2c(c1)OCO2` to `CCCCCC(=O)Nc1cc(N(C)C)nc2ccccc12`, the “hERG current change (%, negative = inhibition) at 1uM” value falls from 8.58% to -77.9%.

Compared with `COc1cccc(Cn2c(NCC(C)C)nc3c2c(=O)n(C)c(=O)n3C)c1`, `CC(C)CNS(=O)(=O)c1ccc(NC(=O)Cn2nc(-c3ccc(F)cc3)ccc2=O)cc1` is higher in “hERG current change (%, negative = inhibition) at 1uM” value: -7.04% for the first, 7.17% for the second.

Compared with `CCC(=O)Nc1ccc(NC(=O)c2cc3ccccc3o2)cc1`, `O=C(Nc1ccccc1)c1cc2ccccc2o1` is higher in “hERG current change (%, negative = inhibition) at 1uM” value: -5.21% for the first, 8.25% for the second.

Compared with `CC/C(=C\c1oc2cc3ccccc3cc2[n+]1CC)Nc1ccccc1.[I-]`, `CN(C/C=C/c1ccccc1)Cc1cccc2ccccc12.Cl` is higher in “hERG current change (%, negative = inhibition) at 1uM” value: -83.7% for the first, 5.76% for the second.

Compared with `Cc1cccc(NC(=S)Nn2cnnc2)c1C`, `CCCCC(=O)Nc1cc(N(C)C)nc2ccccc12` is lower in “hERG current change (%, negative = inhibition) at 1uM” value: 10.9% for the first, -30.7% for the second.

Going from `Cc1ccc(-c2cc(C(=O)N3CCN(C4CCS(=O)(=O)C4)CC3)c3ccccc3n2)cc1` (stereo not drawn) to `Cc1cccc(C(=O)NCC(=O)N2CC=C(c3ccccc3)CC2)c1`, the “hERG current change (%, negative = inhibition) at 1uM” value rises from -3.04% to -1.82%.

Going from `Cc1ccc(NC(=O)CN(C)C(=O)CSc2nc(C)cs2)cc1` to `CCN(CC)CC(=O)Nc1cc(N(C)C)nc2ccccc12.O=C(O)C(=O)O`, the “hERG current change (%, negative = inhibition) at 1uM” value rises from 3.7% to 6.57%.

First: CC(Cc1ccccc1)NCC(=O)Nc1cc(N(C)C)nc2ccccc12.O=C(O)C(=O)O (stereo not drawn)
Second: CN(C)c1cc(NC(=O)CNC(C)(C)C)c2ccccc2n1.O=C(O)C(=O)O
The “hERG current change (%, negative = inhibition) at 1uM” value of the first is lower: -73.5% for the first, 2.05% for the second.

Compared with `CN(C)c1cc(NC(=O)CNC(C)(C)CC(C)(C)C)c2ccccc2n1.O=C(O)C(=O)O`, `Cn1c(-c2ccccc2)cnc1NCc1ccc(-c2ccccc2)cc1.O=C(O)C(=O)O` is higher in “hERG current change (%, negative = inhibition) at 1uM” value: -7.36% for the first, 11% for the second.

Going from `NS(=O)(=O)c1ccc(O)c(N2C(=O)c3cccc4c(C(=O)O)ccc(c34)C2=O)c1` to `Cc1ccc(NC(=O)CN2C(=O)CCSc3ccc(S(=O)(=O)N4CCCC4)cc32)cc1`, the “hERG current change (%, negative = inhibition) at 1uM” value rises from 10.3% to 19%.

First: COc1ccc(C(=O)CSc2nc(-c3ccccn3)nc(C)c2Cl)cc1
Second: CCc1ccc(C(=O)NNc2cc(Cl)ccc2Cl)cc1
The “hERG current change (%, negative = inhibition) at 1uM” value of the first is higher: 13% for the first, 12.5% for the second.

Going from `Cc1nonc1CC(=O)N1CCCC(C(=O)c2cccc(C(F)(F)F)c2)C1` (stereo not drawn) to `O=C(NCc1cc(C(F)(F)F)cc(C(F)(F)F)c1)C1CC(c2cccc(F)c2)=NO1` (stereo not drawn), the “hERG current change (%, negative = inhibition) at 1uM” value rises from -20.6% to 2.14%.

Compared with `O=C(C1CCC(=O)N1Cc1cccnc1)N1CCN(c2ccc(F)cc2)CC1` (stereo not drawn), `O=C(NCC(=O)N1CC=C(c2ccccc2)CC1)c1ccco1` is lower in “hERG current change (%, negative = inhibition) at 1uM” value: 10.5% for the first, -50.9% for the second.

Compared with `OCC[N+]12CCC(CC1)C(C(O)(c1ccccc1)c1ccccc1)C2` (stereo not drawn), `c1ccc(Cn2ncc3ccccc32)cc1` is lower in “hERG current change (%, negative = inhibition) at 1uM” value: 15.2% for the first, 10.6% for the second.

Compared with `CSc1ccc(CNc2ncc(-c3cccc([N+](=O)[O-])c3)n2C)cc1.O=C(O)C(=O)O`, `Cn1c(-c2cccc([N+](=O)[O-])c2)cnc1NCc1ccc(C#N)cc1.O=C(O)C(=O)O` is lower in “hERG current change (%, negative = inhibition) at 1uM” value: -26.5% for the first, -56.4% for the second.

First: Cn1c(-c2cccc([N+](=O)[O-])c2)cnc1NCc1cccc([N+](=O)[O-])c1.O=C(O)C(=O)O
Second: Cn1c(-c2ccc(Br)cc2)cnc1NCc1ccc(C#N)cc1.O=C(O)C(=O)O
The “hERG current change (%, negative = inhibition) at 1uM” value of the first is higher: -28.2% for the first, -77.2% for the second.

First: Cn1c(-c2ccc(F)cc2)cnc1NCc1ccc(C#N)cc1
Second: C=CCNc1cnn(-c2ccc(C)cc2)c(=O)c1Sc1ccc(C)cc1
The “hERG current change (%, negative = inhibition) at 1uM” value of the first is lower: -22.9% for the first, 13.8% for the second.

Going from `O=C1CC(c2ccc(Cl)cc2)CC(O)=C1C=NCCO` (stereo not drawn) to `CN(C)C=Nc1nonc1-c1ccc(Cl)cc1`, the “hERG current change (%, negative = inhibition) at 1uM” value rises from 10.6% to 11.2%.

Compared with `O=C1C2C3C=CC(C3)C2C(=O)N1CCN1CCN(S(=O)(=O)/C=C/c2ccccc2)CC1` (stereo not drawn), `O=C(NCCCn1ccnc1)/C(=C\c1cccnc1)NC(=O)c1ccccc1F` is lower in “hERG current change (%, negative = inhibition) at 1uM” value: 11% for the first, 8% for the second.

Going from `Cc1cc(C)n2c(SCC(=O)NC3CCCC(C)C3C)nnc2n1` (stereo not drawn) to `CCOC(=O)C1CCN(CC(=O)c2ccc(O)c(C)c2O)CC1`, the “hERG current change (%, negative = inhibition) at 1uM” value falls from 12.4% to 12.3%.

Going from `O=c1cc(-c2ccccc2F)oc2ccccc12` to `N#C/C(=C\c1c(Cl)cccc1Cl)c1nc2ccccc2o1`, the “hERG current change (%, negative = inhibition) at 1uM” value rises from 2.56% to 2.68%.

First: CSCCC(NC(=O)c1ccco1)C(=O)N1CC=C(c2ccccc2)CC1 (stereo not drawn)
Second: O=C(N=C1SCC(=O)N1c1ccccc1)c1ccco1
The “hERG current change (%, negative = inhibition) at 1uM” value of the first is lower: -1.93% for the first, -1.23% for the second.

First: CCOCCCNS(=O)(=O)c1ccc(NC(=O)C2CC(=O)N(c3ccc(C)cc3)C2)cc1 (stereo not drawn)
Second: COc1ccccc1C(=O)N/C(=C/c1ccc(Br)cc1)C(=O)NCCCn1ccnc1
The “hERG current change (%, negative = inhibition) at 1uM” value of the first is higher: 11.4% for the first, -84.8% for the second.

Compared with `O=C(NCCCn1ccnc1)/C(=C\c1cccnc1)NC(=O)c1ccccc1Br`, `O=C(NCCCn1ccnc1)/C(=C\c1ccc(Br)cc1)NC(=O)c1ccccc1F` is lower in “hERG current change (%, negative = inhibition) at 1uM” value: 9.44% for the first, -81.5% for the second.

Compared with `COc1ccccc1C(=O)N/C(=C\c1cn(C)c2ccccc12)C(=O)NCCCn1ccnc1`, `COc1ccccc1C(=O)N/C(=C\c1ccc(Br)cc1)C(=O)NCCCO` is lower in “hERG current change (%, negative = inhibition) at 1uM” value: 12.2% for the first, -0.677% for the second.

Going from `Cc1cc2c(NC3CCCCC3)ncnc2s1.Cl` to `Cc1cc(-c2ccc(C)c(S(=O)(=O)Nc3cc(C)on3)c2)on1`, the “hERG current change (%, negative = inhibition) at 1uM” value falls from 12% to 1.77%.
